Calb FLC: C. albicans growth inhibition with fluconazole, primary screen, CaCi-2 strain, Alamar Blue fluorescence. actives 0.57% (n = 300,000). growth inhibition, % (no concentration beside the values). C. albicans CaCi-2 (fluconazole-resistant clinical isolate) + fluconazole, 48 h;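 active = growth inhibition above about 58% in most replicates, limit read from the data, passing the limit was not always enough; inconclusive = exactly half the replicates above a set limit; inactive = most replicates below a set limit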;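 note: all wells also contain fluconazole at 8 µg/ml as a sub-toxic cotreatment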
MPTP block: mitochondrial permeability transition pore inhibitors, primary screen, biochemical, isolated mouse mitochondria, absorbance. AID 602449, 2012. inhibition, % at 10 µM. Ca2+ swelling absorbance, 30 min. actives 1.4% (n = 360,000);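 active = inhibition of 50% or more, scaled per plate between neutral and stimulator controls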
Beta cell apopt: inhibitors of cytokine-induced beta cell apoptosis, primary screen, luminescence; protection from apoptosis, % (test concentration not listed); INS-1E cytokine-induced death, ATP luminescence, 48 h; percent of positive-control rescue, neutral wells zero; actives 0.8% (n = 300,000);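 active = Every replicate reaches about 75%, or at least half do and their mean reaches it too, limit read from the data; inconclusive = At least half of replicates reach the limit but their mean does not; inactive = Under half of replicates reach the limit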;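 note: higher means more ATP so stronger rescue from cytokine killing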
Mdm2 MdmX PPI: inhibitors of human Mdm2-MdmX association, primary screen, cell-based, luminescence, split luciferase, SaOS-2, uHTS; Protein Mdm4 (Homo sapiens) + E3 ubiquitin-protein ligase Mdm2 (Homo sapiens), …; SaOS-2 split-luciferase Mdm2/MdmX complementation; inhibition, % at 8 µM; actives 3% (n = 330,000);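 active = inhibition of at least 50% at 8 µM in the primary screen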
Target sequence (O15151 whole entry, looked up): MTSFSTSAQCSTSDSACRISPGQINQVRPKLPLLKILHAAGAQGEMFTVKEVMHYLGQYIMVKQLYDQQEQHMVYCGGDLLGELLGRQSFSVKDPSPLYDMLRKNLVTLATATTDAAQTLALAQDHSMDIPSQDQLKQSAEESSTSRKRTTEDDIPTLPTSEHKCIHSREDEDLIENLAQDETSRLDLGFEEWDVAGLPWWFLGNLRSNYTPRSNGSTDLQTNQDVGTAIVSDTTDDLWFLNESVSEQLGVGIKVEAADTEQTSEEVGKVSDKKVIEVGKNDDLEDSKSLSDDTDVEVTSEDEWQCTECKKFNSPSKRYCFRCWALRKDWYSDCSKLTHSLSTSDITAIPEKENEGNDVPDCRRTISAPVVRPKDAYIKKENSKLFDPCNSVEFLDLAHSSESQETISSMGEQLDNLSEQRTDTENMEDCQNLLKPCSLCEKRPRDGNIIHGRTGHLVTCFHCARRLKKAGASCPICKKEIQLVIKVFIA
Target sequence (Q00987 whole entry, looked up): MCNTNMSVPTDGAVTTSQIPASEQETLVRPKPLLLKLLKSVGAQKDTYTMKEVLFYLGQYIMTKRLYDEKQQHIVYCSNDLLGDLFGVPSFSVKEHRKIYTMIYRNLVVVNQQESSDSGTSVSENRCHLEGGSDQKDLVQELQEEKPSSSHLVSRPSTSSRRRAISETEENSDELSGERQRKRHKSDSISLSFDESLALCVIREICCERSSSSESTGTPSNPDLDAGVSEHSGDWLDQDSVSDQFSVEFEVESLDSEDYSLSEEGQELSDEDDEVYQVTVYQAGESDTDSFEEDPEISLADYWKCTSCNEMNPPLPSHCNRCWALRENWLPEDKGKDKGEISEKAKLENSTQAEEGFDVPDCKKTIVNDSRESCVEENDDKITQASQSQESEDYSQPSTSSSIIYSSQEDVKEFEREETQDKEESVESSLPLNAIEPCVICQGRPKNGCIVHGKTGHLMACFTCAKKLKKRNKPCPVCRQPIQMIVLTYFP
CSC inhib: cancer stem cell viability inhibitors, primary screen, luminescence | cancer stem cell-like cells viability | inhibition, % at 7.5 µM | actives 1.1% (n = 300,000) | AID 2717, 2010; in the data active = inhibition above about 75%; inconclusive = no clear call, values can overlap the other calls; tested in HMLE shEcad cells
Rh123 counter: fluorescence retest of MPTP screen hits in isolated mitochondria, single concentration; shares compounds with MPTP block; membrane potential, Rhodamine 123 fluorescence; inhibition, % at 10 µM; actives 78% (n = 5,000); AID 624504, 2012; in the data active = inhibition above about 22%
MPTP abs DR: mitochondrial permeability transition pore inhibitors, dose response, biochemical, absorbance, uHTS hits; shares compounds with MPTP block; isolated mitochondria swelling; IC50, µM; actives 58% (n = 780); in the data active = IC50 below about 20 µM
MPTP counter DR: fluorescent counter-screen in isolated mitochondria, dose response, counter-screen for MPTP inhibitor project, biochemical, fluorescence, uHTS hits; shares compounds with MPTP block; isolated mitochondria counterscreen, fluorescence read-out; actives 49% (n = 780); IC50, µM; in the data active = IC50 below about 80 µM
Numbers stand for hits; - = inactive; ? = inconclusive; . = no result given. A selection: hits, their analogues and other compounds. The true share with any hit is near 4.8%.

SMILES | Calb FLC | MPTP block | Beta cell apopt | Mdm2 MdmX PPI | CSC inhib | Rh123 counter | others
Fc1cc(F)cc(NC(=S)Nc2ccccc2N2CCOCC2)c1 | - | 94.3 | - | - | - | 101.7
Cc1ccc(C)c(NS(=O)(=O)c2ccc(NC(=O)CSc3ccc(Cl)cc3)cc2)c1 | ? | - | - | - | - | .
C=CC[C@H](CC(=O)N(CCO)Cc1ccccc1)C(=O)N[C@H](C)COC(=O)[C@@H](CC=C)CC(=O)OC(C)(C)C | . | - | - | - | - | .
O=[N+]([O-])c1cccc(-c2nc3ccc([N+](=O)[O-])cc3[nH]2)c1 | - | 93 | - | - | - | 83
COc1ccc(N2C(=O)c3ccccc3NC(=O)C2C(=O)NCc2ccco2)cc1 (stereo not given) | . | - | . | . | . | .
COc1ccc(NCC(=O)Nc2ccc(C#N)cc2)cc1Cl | - | 76 | - | - | - | 84
CCOC(=O)c1oc2ccc(Br)cc2c1NC(=O)CN1CCN(C)CC1 | . | 69.4 | - | - | - | -
O=C(c1ccc(Br)cc1)N1CCC2(CC1)NCCc1[nH]cnc12 | - | - | - | - | - | .
CC1CN(C)C(C)CC1OC(=O)C(c1ccccc1)c1ccccc1 (stereo not given) | - | - | - | - | - | .
COc1ccc(C(=O)Nc2ccc(NC(=O)c3cccs3)cc2)cc1[N+](=O)[O-] | - | - | - | - | - | .
O=[N+]([O-])c1ccc2nc(-c3ccc(Cl)cc3)[nH]c2c1 | - | 92 | - | - | - | 86
O=C(Nc1nc(-c2cc3ccccc3o2)cs1)c1ccc(S(=O)(=O)N2CCCC2)cc1 | - | 63 | - | - | - | 82
O=C(NNC(=O)c1ccncc1)Nc1ccc(N=Nc2ccccc2)cc1 | . | 68 | . | . | . | 30
Cc1cccn2c(=O)c3cc(C(=O)N4c5ccccc5CC4C)n(C)c3nc12 (stereo not given) | - | - | - | - | - | .
CC(C)c1ccc(-c2cc(C(=O)N3N=C(C(F)F)CC3(O)C(F)F)c3ccccc3n2)cc1 (stereo not given) | - | 77 | - | - | 112 | 97
COC(=O)C1=CN(c2ccc(C(C)(C)C)cc2)C(N)=C(C#N)C1c1cccc2ccccc12 (stereo not given) | . | - | . | . | . | .
CN(C)CCN1CCN(C2CN(Cc3ccccc3)S(=O)(=O)C2)CC1 (stereo not given) | . | - | . | . | . | .
COc1cc(NC(=O)c2ccno2)cc(C(=O)Nc2cccc(C(F)(F)F)c2)c1 | - | - | - | - | - | .
CCOC(=O)c1sc(NC(=O)CCN2CCN(C)CC2)c(C(=O)OCC)c1C | - | 68.8 | - | - | - | - | MPTP abs DR=12.6;MPTP counter DR=-
O=C1NC(=S)SC1=Cc1ccc(F)cc1 | . | 81.6 | . | . | . | 84.5
CCC(=O)[C@@H](C)[C@@H](OC(C)=O)[C@H](C)C[C@@H](C)[C@H]1OC(=O)C[C@@]2(O)CC=C(C)C(O2)C(C)=CCCC[C@H](O[C@H]2C[C@@H](OC(N)=O)[C@H](OC(C)=O)[C@@H](C)O2)C=C[C@H](C)C[C@H]1C | . | - | . | . | . | .
CC(C)(C)c1ccc(S(=O)(=O)/N=C2\C=C(NS(=O)(=O)c3ccccc3)C(=O)c3ccccc32)cc1 | - | 99.3 | - | - | - | 25.1
Nc1[nH]c(C(=O)c2ccccc2)c(-c2cccnc2)c1C(=O)NC1CCCCC1 | . | - | . | . | . | .
CCN1CCN(CC(=O)Nc2c(OC)cccc2OC)CC1 | - | - | - | - | - | .
O=C(c1ccc(O)c(Br)c1)c1cc(Br)ccc1O | . | 94 | . | . | . | 93
SMILES | Calb FLC | MPTP block | Beta cell apopt | Mdm2 MdmX PPI | CSC inhib | Rh123 counter | others
CC(NC(=O)/C=C/c1ccc(Br)cc1)c1ccc(Cl)cc1 (stereo not given) | - | 77.6 | - | - | - | 84.0
CC(C)(C)c1ccc(S(=O)(=O)N2CCC(c3nc4ccc(Cl)cc4[nH]3)CC2)cc1 | - | 94 | . | - | - | 90
O=C(Nc1cccc(Cl)c1)Nc1sccc1-c1nc2ccccc2s1 | - | 78.3 | - | - | 76.0 | 68.6
CCCCCCCCN1C(=O)[C@H](CC(=O)N2CCOCC2)C[C@@]2(C(=O)OC)CCCCC=C12 | . | - | . | . | . | .
CC(C)(C)NCC(O)COc1ccccc1C1CCCC1 (stereo not given) | . | 95.1 | - | - | - | - | MPTP abs DR=6.79;MPTP counter DR=55.6
COc1ccc(C2C(C#N)=C(N)Oc3cc(O)ccc32)cc1C (stereo not given) | - | - | - | - | - | .
COc1ccc(Cc2c(-c3ccc(F)cc3)nc3c(C)cc(Br)cn23)c(C)c1 | . | - | . | . | . | .

Source: PubChem BioAssay (several laboratories)
